# Test results reported in PubChem BioAssay (NCI).
# The panel holds about 83,000 compounds, 20% with a hit somewhere; the sample as a whole holds those more often.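 Cell lines were cultured in 96-well plates, exposed to a single compound concentration, and assessed for percent growth 48 hours later.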 Values without a mark were called inactive. The source made the active and inactive calls. Rule for the calls: active = growth percent below 10; inactive = the rest.
# Test system: MDA-MB-468 breast
# Experiment: NCI-60 one-dose screen, 48 h (100 = growth as untreated, 0 = no growth, -100 = all killed)
# Details: 10 µM unless noted
row,Compound,growth
1,CCN1CCN(c2nc3ccccc3c3c(=O)c4cc(F)ccc4sc23)CC1,70.9%
2,C#C[C@]1(O)CC[C@H]2[C@@H]3CC=C4c5sc(Nc6cc(OC)ccc6OC)nc5CC[C@]4(C)[C@H]3CC[C@@]21C,9.15% (active)
3,CC1(C)C(=O)/C(=C\c2ccco2)C[C@]2(C)[C@H]3CC[C@@H]4[C@@H](C(=O)/C=C/c5ccco5)CC[C@@]4(C)[C@]3(C)CC[C@@H]12,-1.49% (active)
